The values below come from the OligoGym collection.
Note: reference of the scale not given here.

The target of the first test is ANXA5. Put plainly: pooled miR-30 sensor sort-seq; sequence = guide strand. To be noted: shRNA.
TTTAGTTGCGAACTTCACTAAT registered a sensor-assay potency score (higher = more potent) of -0.975. The same measure, in the same setting: the same measure for TTAATTTTTCAAATTTTCCAGT: 0.274; for TAAATTGCCAGAAGTCTCGCGG: 0.467; for TTCTTCCTAAACTCCTTCCTGA: -0.49. TTCTTCTATGACGTGTATGTGT: the sensor-assay potency score (higher = more potent) is -0.0894. On the same count and under the same terms, the same measure for TTTCTGTCAGTACTTTTTCATT: -1.52.

AACAGATCAATCTCACTCCTGG came in with a sensor-assay potency score (higher = more potent) of -0.0547.

On to TTCAACTTGAGCTTCATCAATT, for which the sensor-assay potency score (higher = more potent) is -0.586. TTCTTCTTCATAAACTTGTTTG: the sensor-assay potency score (higher = more potent) is -0.985. The same measure, in the same setting: the same measure for TTCTTCATAAACTTGTTTGATG: -0.36; for TTTCACAACAGCAAGGAGTAGT: -0.0711.

TAATCTTTTGAATACAATCATC showed a sensor-assay potency score (higher = more potent) of -1.12.

Turning to TTGGTCATGAGCATGCTAGTAT, the sensor-assay potency score (higher = more potent) is -0.14. Same read-out and setting: the same measure for TACTTGTCAAACACCTTTCTCA: 0.224; for TCAAATGAGACACACTTCGTGT: -0.219. Still for that read-out and setting: the same measure for TAGCATAATAGAGGGTCTCTGC: -0.439; for TTCATAAGCATCATAAAGCCGA: -0.311. Same read-out and setting: the same measure for TTCGAATAGATTTCACAACAGC: -0.293; for TACACTTTAGTACTACAGCAGT: -0.815. In the case of TTTCATTTGTTCCAGCTCCCTT, the sensor-assay potency score (higher = more potent) was -0.639. The same measure, in the same setting: the same measure for TAAACTTAGTAACATTAAGTAC: -0.822.

A further test addresses AP1S1. The test is described as above. To be noted: shRNA.
Take TGTGATGAGCTCATTGTCTTGG: the sensor-assay potency score (higher = more potent) was 0.479.

Turning to TATATTTACAGTTATTAGGGAG, the sensor-assay potency score (higher = more potent) stood at 0.379. Still for that read-out and setting: the same measure for TTATAGACAACTTTGAGGTCCC: 0.854.

Consider TTTCAGCACACTCTTCTTGGAG, for which the sensor-assay potency score (higher = more potent) was -0.813. The same measure, in the same setting: the same measure for TATCTCTTATAGACAACTTTGA: -1.08; for TCTTATAGACAACTTTGAGGTC: -0.45; for TTGCAGTAGGTCAGCCTGCTCG: -0.856. For TCTCTTATAGACAACTTTGAGG, the sensor-assay potency score (higher = more potent) is -1.16. The same measure, in the same setting: the same measure for TCGCGCACCATCTTCTTCCGTT: -0.362; for TCCAGCTCGCACACACTGCCAA: -0.956; for TTTGTCTAAGAGCTCCACGTAT: -0.832. In the case of ATAGACAACTTTGAGGTCCCTC, the sensor-assay potency score (higher = more potent) turned out to be 0.0527. Still for that read-out and setting: the same measure for TTGAAGATGATGTCCAGCTCGC: 0.319; for TTGTCTAAGAGCTCCACGTATC: -1.02. The same measure, in the same setting: the same measure for TTCAGCACACTCTTCTTGGAGG: -0.8; for TTTGCAGCCGCAGTTTTCCCTG: -0.931. Still for that read-out and setting: the same measure for TTTGAGGTCCCTCCACTCCAGG: -1.48; for TCTAAGAGCTCCACGTATCGGT: 0.301. TTCCGTTCCTTGTCCGAAGTGG came in with a sensor-assay potency score (higher = more potent) of 0.268.
